NS1 inh: blocks influenza NS1 protein function | Potency, µM (doses to about 46.1 µM) | 270,000 compounds, 0.4% hits; calls by dose curve; further: actives are rising curves; nearly all actives have a fitted effect of over 50% in size
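A cell-based growth assay was used: compounds that relieve NS1-induced slow growth of budding yeast raise OD600. Assay medium was yeast nitrogen base with ammonium sulphate and -URA supplement, pH 6.0, with 2% galactose.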
AmpC inh no detg: blocks E. coli AmpC beta-lactamase in detergent-free assay; P00811; AmpC nitrocefin hydrolysis, absorbance 480 nm, 0.0001% Triton; Potency, µM (highest dose often 57.1 µM), most hits filed as inhibitors; 330,000 compounds, 0.52% hits; further: nearly all actives have a fitted effect of over 20% in size
Target sequence (P00811 whole entry, looked up): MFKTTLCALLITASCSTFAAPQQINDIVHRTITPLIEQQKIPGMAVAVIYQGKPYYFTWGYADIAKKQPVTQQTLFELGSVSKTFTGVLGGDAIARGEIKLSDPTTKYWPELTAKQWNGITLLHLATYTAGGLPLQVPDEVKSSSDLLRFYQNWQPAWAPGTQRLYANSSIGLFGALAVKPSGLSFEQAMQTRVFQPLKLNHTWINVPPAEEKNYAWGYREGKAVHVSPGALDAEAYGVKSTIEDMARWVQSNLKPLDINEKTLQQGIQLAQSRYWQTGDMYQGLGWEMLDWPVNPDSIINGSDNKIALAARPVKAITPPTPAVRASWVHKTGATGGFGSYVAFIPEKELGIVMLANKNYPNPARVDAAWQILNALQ
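AmpC (5.3 nM in the dispensed reagent) in 20 mM phosphate pH 7.0 with 0.01% (detergent screen) or 0.0001% Triton X-100 was preincubated with compounds for 15 min at room temperature. Nitrocefin was then added from an 800 uM solution, and hydrolysis was followed at 480 nm.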
AmpC inh detg: inhibitors of E. coli AmpC beta-lactamase with detergent. 370,000 compounds, 0.041% hits. AmpC hydrolysis of nitrocefin, absorbance 480 nm, 0.01% Triton. P00811. Potency, µM (titrated, usually from 114 µM), most hits filed as inhibitors. AID 485294; further: nearly all actives have a fitted effect of over 25% in size
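AmpC (5.3 nM in the dispensed reagent) in 20 mM phosphate pH 7.0 with 0.01% (detergent screen) or 0.0001% Triton X-100 was preincubated with compounds for 15 min at room temperature. Nitrocefin was then added from an 800 uM solution, and hydrolysis was followed at 480 nm.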
Cycloheximide cs: counter-screen hit for Shiga toxin inhibitors, cycloheximide; 300,000 compounds, 12% hits; cell reporter, cycloheximide protein synthesis inhibition counterscreen; AID 2314; max response, %; in the data active means max response mostly above about 13%, no sharp cut-off; inactive means mostly below about 14%; further: read at 38.3 µM for the half of the compounds with a filed dose
Shiga toxin inh: blocks Shiga toxin action in Vero cells | 290,000 compounds, 9.2% hits | inhibition, % at 38.7 µM | AID 2315 | Vero cells, Shiga toxin protein synthesis inhibition reporter; in the data active means inhibition mostly above about 28%, no sharp cut-off; inactive means mostly below about 43%
A number is an active result; n = inactive; u = inconclusive; x = not tested or not shown; [ ] = dose if it differs, or a comment. Only a selection was taken, and hits are over-represented in it overall. Unless noted, the call rests on the fitted dose curve; in most records, active means well fitted curve in the direction sought with a large enough effect; inconclusive means small, poorly fitted or top-dose-only effect, or another doubt; inactive means no such curve, though single readings can be large; an effect the other way counts as inactive or inconclusive.

SMILES	NS1 inh	AmpC inh no detg	AmpC inh detg	Cycloheximide cs	Shiga toxin inh
Cc1cc(C(=O)Nn2c(-c3ccc(Br)cc3)nc3ccccc3c2=O)ccc1[N+](=O)[O-]	n	14.1µM	n	n	n
CCOC(=O)/C(C#N)=C/c1ccc(SC)cc1	x	n	n	n	n
N#Cc1c2ccc(O)cc2n2ccccc12	x	n	n	27	n
Cc1ccc(-c2nc(CNC(=O)c3ccco3)cs2)cc1	n	n	n	n	84.6
CCOc1cccc2sc(=NC(=O)c3ccco3)n(CC(=O)OC)c12	n	n	n	37	68
CCOc1cccc2cc(C(=O)NCc3ccc(C)cc3)c(=N)oc12	n	n	n	n	n
CN(/N=C/c1cccnc1)c1cnn(-c2ccc(F)c(Cl)c2)c(=O)c1Cl	n	n	n	20	n
O=C(NCc1ccccc1)NC1CCCCC1	n	n	n	38.5	41.8
COc1ccc2cc(C(=O)C3CCCN(C(=O)CCc4ccccn4)C3)ccc2c1 (configuration not stated)	n	n	n	24	31
Cc1cc(C)nc(NN=C(c2ccccc2)c2ccccc2)n1	n	n	n	n	n
Cc1cccc(-c2noc(C3CCCCC3)n2)c1	n	x	n	55	198
O=C(Nc1cccc2cccnc12)C1CCCC1	n	n	u	n	n
COc1ccccc1NC(=O)c1cc(Sc2nncn2C)nc2ccccc12	n	n	n	n	n
C[C@H]1C=CC(=O)C[C@H]1c1c(F)cccc1Cl	x	x	x	n	n
CCn1c(SCC(=O)Nc2ccccc2OC)nc2ccccc2c1=O	n	n	n	n	n
CN(C)c1ccc(NC(=S)NC23CC4CC(CC(C4)C2)C3)cc1	n	n	n	44	52
CC(C)(C)C1CCC(=NNC(=O)C(=O)NC2CCCCC2)CC1 (configuration not stated)	n	n	n	n	n
Cc1ccc(-n2nc3ccc(N)cc3n2)c(C)c1	u	n	n	17	x
Cc1ccc(C(=O)c2cn(CC(=O)NCc3ccccc3Cl)c3nc(C)ccc3c2=O)cc1	x	x	n	x	x
O=C(CNC(=O)c1cccs1)OCc1c(F)cccc1Cl	n	n	n	48	103
CC(C)C[C@H](NC(=O)[C@H](Cc1c[nH]c2ccccc12)NC(=O)[C@H](CCCCN)NC(=O)CNC(=O)[C@H](CC(C)C)NC(=O)[C@H](CO)NC(=O)[C@@H](N)Cc1cnc[nH]1)C(=O)NCC(=O)N[C@@H](Cc1cnc[nH]1)C(=O)N1CCC[C@H]1C(=O)N[C@@H](CC(=O)O)C(=O)N[C@@H](CCCCN)C(=O)N[C@@H](Cc1ccccc1)C(=O)O	x	x	x	n	n
COc1ccc(C2CC(=O)N3CN(c4ccc(C)c(Cl)c4)CSC3=C2C#N)cc1 (configuration not stated)	n	n	u	n	n
C/C(=N\NC(=O)c1ccccc1O)c1cccc(NC(=O)c2ccccc2)c1	n	n	n	19	42
COc1cccc(CSc2nc(-c3ccccc3F)nc3c2Cc2c(CO)cnc(C)c2O3)c1	x	x	n	x	x
Cc1ccc(Nc2nc3ccccc3[nH]2)nc1	n	n	u	26	53
SMILES	NS1 inh	AmpC inh no detg	AmpC inh detg	Cycloheximide cs	Shiga toxin inh
Cc1cc(Cl)ccc1NC(=O)C(=O)NCc1ccco1	x	x	n	x	x
O=C(O)c1ccc(-c2ccccn2)s1	x	n	n	45	29
O=c1oc2ccc(Cl)cc2cc1-c1ccccc1	n	n	u	n	n
COC(=O)COc1cccc(NC(=O)c2cccc(C)c2)c1	n	n	n	16.8	n
CN(C)CCCNC(=O)c1ccc(Cl)c(S(=O)(=O)N(C)c2ccccc2)c1	n	n	n	n	n
CC(=O)Nc1ccc(C(=O)N/C(=C\c2ccccc2)C(=O)Nc2cccc(C(=O)O)c2)cc1	n	n	n	n	n
Fc1ccc2nc(N3CCOCC3)sc2c1	x	n	n	35	107
O=C(NCc1ccc(F)cc1)C1CCN(S(=O)(=O)c2ccc(Br)s2)CC1	n	n	n	15	37
c1ccc2[nH]c(NC3=NCCC3)nc2c1	n	n	u	n	n
Cc1ccc(CN2CCSc3ccc(C(=O)N4CCN(c5ccc(Cl)cc5)CC4)cc32)cc1	x	x	n	x	x
O=C(NC(=S)Nc1nc2c(s1)CCCC2)c1ccccc1	u	n	u	58	95
CCc1ccc2nc(NC(=O)c3ccc4c(=O)[nH]c(CN5CCOCC5)nc4c3)sc2c1	n	n	n	43	65
COc1cc(/C=N\NC(=O)c2ccccc2F)ccc1Oc1ccc([N+](=O)[O-])cn1	n	n	n	16	n
O=C(O)c1cncc(C(=O)O)c1	n	x	x	x	x
O=C(Nc1sc2c(c1C(=O)c1ccccc1)CCCC2)c1cccnc1	n	n	n	n	n
CCCCOc1ccc(C(C)NC(=O)CN2C(=O)CSc3ccc(S(=O)(=O)N4CCOCC4)cc32)cc1 (configuration not stated)	x	x	n	x	x
Cc1cc(NCc2ccccc2)nc(-c2ccccc2O)n1	n	n	n	n	n
COc1ccccc1CCc1nnc(CCC(=O)NCC2CCCO2)o1 (configuration not stated)	n	n	n	n	n
O=C(NC(=S)Nc1cccnc1Cl)c1ccc(F)cc1	n	n	n	49	83
CC1CCCC2(C1)NC(=S)c1c(sc3c1CCCC3)N2 (configuration not stated)	n	n	n	15	n
COc1ccccc1CC(=O)NC1CCCCCC1	n	n	n	n	n
COc1ccc(/C=C/c2ccccc2)cc1C1C2C=CCCC2(C)C(=O)N1Cc1ccccc1 (configuration not stated)	x	x	x	49	115
Cc1cc(-n2c(C)cc(C(=O)CSc3ccccn3)c2C)no1	x	n	x	x	x
CCCS(=O)(=O)N1CCCC(c2nc(-c3cccc(OC)c3)no2)C1 (configuration not stated)	n	n	u	18	n
CC(=O)c1ccc(Nc2ccc(-c3ccccc3F)nn2)cc1	x	n	n	42.8	n
COc1ccc(C(=O)NCC(c2ccc(N(C)C)cc2)N2CCc3ccccc32)cc1OC (configuration not stated)	x	x	n	x	x
Cc1nc(NCCC(C)C)c2nnn(Cc3ccccc3)c2n1	n	n	u	n	n

Screens: PubChem, National Center for Advancing Translational Sciences (NCATS)
